This passage reports inhibition results from PubChem BioAssay AID1326 (NMMLSC, 2008).

The whole screen tested about 190,000 compounds, of which about 130 (0.068%) were called active. What follows is part of a selection rich in actives, with near analogues and random picks from the rest. Values without a mark were called inactive. Rule as the data show it: active = inhibition above about 40%; inactive = the rest.

A word on the inhibition: it is the drop in the measured response relative to a control, in per cent.

For this assay, the target named is ATP-dependent translocase ABCB1 (Homo sapiens) (UniProt P08183). As to the kind of experiment: ABCB1 efflux pump inhibitors, primary screen, cell-based, multiplex, flow cytometry, ABCG2 counter-screen (AID 1326).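 Also: 0% = vehicle and 100% = reference inhibitor; higher value means more JC-1 retained so stronger ABCB1 efflux block.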 The following applies: CCRF-Adr cells, JC-1 efflux, at 6.6 µM, active compounds read high.
Sequence of ATP-dependent translocase ABCB1 (Homo sapiens) (P08183 whole entry, looked up): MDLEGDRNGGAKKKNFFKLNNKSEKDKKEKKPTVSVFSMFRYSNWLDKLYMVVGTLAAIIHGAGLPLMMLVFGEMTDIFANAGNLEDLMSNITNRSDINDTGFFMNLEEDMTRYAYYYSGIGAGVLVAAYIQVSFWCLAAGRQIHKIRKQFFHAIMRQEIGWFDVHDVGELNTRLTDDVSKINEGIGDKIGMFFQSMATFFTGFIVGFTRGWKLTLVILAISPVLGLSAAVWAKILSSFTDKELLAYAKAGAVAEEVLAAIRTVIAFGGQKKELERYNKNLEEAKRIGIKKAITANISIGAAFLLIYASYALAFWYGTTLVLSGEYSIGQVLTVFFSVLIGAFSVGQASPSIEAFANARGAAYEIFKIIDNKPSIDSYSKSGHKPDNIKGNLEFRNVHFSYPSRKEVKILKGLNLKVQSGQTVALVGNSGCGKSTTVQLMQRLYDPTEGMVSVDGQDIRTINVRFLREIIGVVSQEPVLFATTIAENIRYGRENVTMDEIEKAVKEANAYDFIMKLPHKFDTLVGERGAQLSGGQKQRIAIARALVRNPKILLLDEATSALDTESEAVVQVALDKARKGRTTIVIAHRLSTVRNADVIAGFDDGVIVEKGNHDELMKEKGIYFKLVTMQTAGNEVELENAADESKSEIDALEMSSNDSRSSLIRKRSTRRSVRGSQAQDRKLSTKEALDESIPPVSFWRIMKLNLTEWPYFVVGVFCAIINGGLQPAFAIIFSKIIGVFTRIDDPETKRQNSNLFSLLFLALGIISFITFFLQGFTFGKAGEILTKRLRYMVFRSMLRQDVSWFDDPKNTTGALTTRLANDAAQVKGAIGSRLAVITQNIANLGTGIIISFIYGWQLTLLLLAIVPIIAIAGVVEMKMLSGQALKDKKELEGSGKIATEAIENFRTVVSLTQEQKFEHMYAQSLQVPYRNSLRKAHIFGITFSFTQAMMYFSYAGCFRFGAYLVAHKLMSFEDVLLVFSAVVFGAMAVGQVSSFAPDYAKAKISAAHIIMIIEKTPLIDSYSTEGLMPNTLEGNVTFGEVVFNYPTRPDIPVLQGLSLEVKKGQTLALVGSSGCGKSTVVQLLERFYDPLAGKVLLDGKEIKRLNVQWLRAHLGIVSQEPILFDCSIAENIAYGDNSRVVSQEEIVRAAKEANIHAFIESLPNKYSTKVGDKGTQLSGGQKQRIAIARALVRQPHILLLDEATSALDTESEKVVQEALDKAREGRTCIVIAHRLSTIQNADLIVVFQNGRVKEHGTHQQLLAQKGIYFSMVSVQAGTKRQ
On to `CCC(C)(C)NC(=O)CN(C(=O)C(=O)Nc1ccc2c(c1)OCCO2)C(C)(C)CC`, for which the inhibition is 2.48%.

As to `Nc1nc(SCC(=O)NN(c2ccccc2)c2ccccc2)n[nH]1`, the inhibition is 0.84%.

In the case of `O=C(N/N=C/c1sc(N2CCCCC2)nc1-c1cccs1)c1cccnc1`, the inhibition was -0.08%.

For `COc1cc(CNC2CCCC2)c(Br)cc1OCc1ccccc1`, the inhibition was 0.98%.

With `Cc1ccccc1CSc1nnc(-c2ccccc2)c(=O)[nH]1`, the inhibition is 0.19%.

Take `CN(CC(=O)Nc1ccccc1F)CC(=O)Nc1ccccc1Br`: the inhibition was -0.22%.

In the case of `COc1ccc(/C=N/Nc2ncnc3sc4c(c23)CCCC4)cc1O`, the inhibition is -0.22%.

As to `Cc1cc(C)cc(NC(=O)N2CCCCCCC2)c1`, the inhibition was 2.76%.

For `Cc1ccc(-n2c(SCC(=O)Nc3ncc(Cl)cc3Cl)nc3ccccc32)cc1`, the inhibition was 56.9% (active).

Consider `COc1ccc(CCNC(=O)CSc2nc3[nH]ncc3c(=O)n2-c2cccc(C(F)(F)F)c2)cc1OC`, for which the inhibition was 0.5%.

For the compound `CC(CNC(=O)c1ccc(N)cc1)NC(=O)c1ccc(N)cc1` (stereo unspecified), the inhibition was -0.82%.

Consider `CN(C)c1nc(N)nc(Cn2nnc(-c3ccc(C(F)(F)F)cc3)n2)n1`, for which the inhibition is -0.39%.

For the compound `CN(CCOc1ccccc1)Cc1nc2cc(Cl)ccc2c(=O)[nH]1`, the inhibition is 0.26%.

Turning to `CCCCN1C(=S)NC[C@@H]1C(C)CC` (stereo partly specified), the inhibition is 0.02%.

Take `CCC(c1nnnn1C1CCCC1)N(Cc1cccs1)Cc1cc2cccc(C)c2[nH]c1=O` (stereo unspecified): the inhibition was 6.67%.

For the compound `O=C(CN1CCCCCC1)NCCN1C(=O)S/C(=C\c2ccccc2Cl)C1=O`, the inhibition is 0.67%.

Regarding `O=C1CN(C(=O)CN2C(=O)NC3(CCCCC3)C2=O)c2ccccc2N1`, the inhibition is 0.2%.

For `O=C(O)CC(SCC(=O)Nc1ccc(Br)cc1)C(=O)O` (stereo unspecified), the inhibition was -0.05%.

For `CC1=C(C)CC(C(=O)NC(C)CCc2ccccc2)C(C(=O)O)C1` (stereo unspecified), the inhibition was 0.3%.

`C=CCn1c(SCC(=O)c2ccc(Br)cc2)nnc1C(C)NC(=O)Cc1ccc(OC)cc1` (stereo unspecified): the inhibition was 1.19%.

As to `Cc1nnsc1C(=O)Nc1cccc(Cl)c1C`, the inhibition is 0.41%.

As to `O=C(Cc1c[nH]c2ccccc12)N/N=C/c1cccc(F)c1`, the inhibition is -0.1%.

For `COC(=O)c1nn(-c2cccc(Cl)c2)ccc1=O`, the inhibition was -0.18%.

For `N#Cc1cnn2cc(CCN3CCOCC3)c(-c3ccc(F)cc3)nc12`, the inhibition was 1.26%.

Take `CS(=O)(=O)N1CCC(C(=O)N2CCN(c3ccccc3)CC2)CC1`: the inhibition is 0.86%.

`COC(=O)c1ccc(OCC(O)CN(CCO)CC(O)Cn2ccc3ccccc32)cc1` (stereo unspecified): the inhibition was 0.69%.

Consider `C=CCn1c(SCCOc2ccc(OC)cc2)nnc1C(NC(=O)c1ccc(OC)cc1)C(C)C` (stereo unspecified), for which the inhibition is 48.2% (active).

With `COc1ccc(C2OCC3(CO2)SC(=O)NC3=O)cc1OC` (stereo unspecified), the inhibition was -0.28%.

Consider `CCOC(=O)C1=C(C)NC(=S)NC1c1cccs1` (stereo unspecified), for which the inhibition was -0.3%.

`O=C(COC(=O)c1ccccc1C(=O)N1CCN(c2ccccc2)CC1)NCc1ccccc1`: the inhibition was 1.33%.

In the case of `CCC(=O)/C(=C(/O)c1ccccc1)c1nc2ccccc2[nH]1`, the inhibition is 0.14%.

As for `Cc1ccc(C)c(NC(=O)CCC(=O)N/N=C2/CC(=O)CC(C)(C)C2)c1`, the inhibition is 0.24%.

Take `O=C(C1CCCO1)N1CCN(C(=S)NC2CC2)CC1` (stereo unspecified): the inhibition was 0.55%.

On to `COCC(C)n1c(C)cc(C(=O)COc2ccc(C)nc2[N+](=O)[O-])c1C` (stereo unspecified), for which the inhibition was 0%.

`Cc1sc2nc(COC(=O)C(NC(=O)c3ccc(Cl)cc3Cl)C(C)C)[nH]c(=O)c2c1C` (stereo unspecified): the inhibition is -0.58%.

In the case of `NS(=O)(=O)c1cccc(NC(=O)CSc2nc3ccccc3n2-c2ccccc2)c1`, the inhibition was -1.23%.

Consider `COc1ccc(Cn2c(=O)cc(C)[nH]c2=S)cc1`, for which the inhibition was 1.2%.

As to `NS(=O)(=O)c1ccc(NC(=O)/C=C/c2ccccc2Cl)cc1`, the inhibition is 0.51%.

As for `CCOC(=O)NC(=O)CSc1nnc(SCCC(=O)O)s1`, the inhibition is 0.52%.

Turning to `CCOCCCn1c(NN)nc2ccccc2c1=O`, the inhibition is 0.54%.

For the compound `CCC1SC(CC)C(=O)N(CC(=O)NC2CCCCC2)C1=O` (stereo unspecified), the inhibition was 0.07%.

For the compound `Cc1cc(C)cc(NC(=O)COC(=O)c2cc(C)oc2C)c1`, the inhibition was 1.39%.

As for `CCc1ccc(Nc2nnc(SCC(=O)c3ccc4c(c3)NC(=O)CO4)s2)cc1`, the inhibition was -0.13%.

For the compound `Cc1ccccc1C1=NC(C(F)(F)F)(C(F)(F)F)c2c(n(-c3ccc(F)cc3)c(=O)[nH]c2=O)N1`, the inhibition was 0%.

For the compound `CCOC(=O)c1ccc(NC(=S)Nc2cc(C)cc(C)n2)cc1`, the inhibition is 1.25%.

Regarding `COc1cc2[nH]c(=O)n(Cc3ccc(C(=O)NC4CCN(Cc5ccccc5)CC4)cc3)c(=O)c2cc1OC`, the inhibition was 0%.

As for `CC(=O)Cc1nsc(NC(=O)c2ccc(Cl)cc2Cl)n1`, the inhibition is -0.31%.

Turning to `Cc1c(C(=O)c2cccc([N+](=O)[O-])c2)c2ccccn2c1CCC#N`, the inhibition was 2.01%.

In the case of `CC(C)CN1CCNC(=O)C1CC(=O)N(C)CC1CCOCC1` (stereo unspecified), the inhibition was 0.15%.

In the case of `Cc1ccc(C)c(NS(=O)(=O)c2ccc(OCC(=O)NCc3cccnc3)cc2)c1`, the inhibition is -0.02%.

With `Cc1cccc2cc(CN(Cc3cccs3)C(c3nnnn3C3CCCC3)C(C)C)c(=O)[nH]c12` (stereo unspecified), the inhibition was 61.7% (active).

In the case of `CCOC(=O)C1(C)NC(c2ccco2)C2C(=O)N(c3ccccc3)C(=O)C21` (stereo unspecified), the inhibition is 0.47%.

As to `CC(=O)Nc1ccccc1OC(C)C(=O)N1CCC(C)CC1` (stereo unspecified), the inhibition was 0.05%.

`Cc1ccc2nc(-c3cccnc3)c(NC3CCCC3)n2c1`: the inhibition is 1.9%.

On to `O=c1[nH]c2cccnc2n(CCNc2ncc(C(F)(F)F)cc2Cl)c1=O`, for which the inhibition was 0.11%.

In the case of `CCC(CC)c1nnc(NC(=O)/C=C/c2ccco2)s1`, the inhibition is 0.26%.

As for `COc1ccccc1NC(=O)c1cc(Cl)nnc1Cl`, the inhibition was 1.04%.

Turning to `O=C(Oc1c(-c2ccco2)oc2ccccc2c1=O)c1cccnc1`, the inhibition was 1.71%.

As for `COc1cc(C(=S)NCc2ccccc2)cc(Br)c1O`, the inhibition is -0.65%.

As to `CC(C)/C=N/NC(=O)c1cc(Br)ccc1O`, the inhibition was 0.05%.

`CCC(=O)/C=C1\Sc2ccccc2N1CC`: the inhibition is 0.19%.
